Several values for one entry are separate records, joined by “and”; a condition that tells them apart may be missing. Equal values may be shown once. Records with an inconclusive call do not appear. Activity calls are given as the source filed them. How the source made its calls: active means hit-call score of the fitted dose curve at least 0.9, where 1 is the maximum; inconclusive means response in the unintended direction; inactive means score below 0.9.
What was measured:
[1] = target: human Opioid Receptor Mu (Opiate Mu), OPRM1 (gene 4988) (UniProt P35372); experiment: NVS_GPCR_hOpiate_mu: NovaScreen (NVS) G Protein-Coupled Receptor Assay for human Opioid Receptor Mu (Opiate Mu) (AID 2283290);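 further: hits lower bound tracer signal versus DMSO meaning displacement of the ligand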
Method in brief: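 Cell-free radioligand binding to membranes from CHO cells expressing the receptor; bound tracer measured by filter-based scintillation counting 2.5 hours after dosing. Loss of signal versus DMSO baseline reflects displacement; primary screen at 25 uM in duplicate, actives followed up in concentration series.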

[2] = target: human Orphanin, Opioid Related Nociceptin Receptor 1 (ORL1), OPRL1 (gene 4987) (UniProt P41146); experiment: NVS_GPCR_hORL1: NovaScreen (NVS) G Protein-Coupled Receptor Assay for human Orphanin, Opioid Related Nociceptin Receptor 1 (ORL1) (AID 2283283)
Method in brief: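 Filter-based radioligand displacement with receptor extracted from HEK293 cells, read 1 hour after dosing by scintillation counting. Duplicate single-point screen at 25 uM; qualifying chemicals then run in concentration-response to 50 uM, analysed relative to DMSO.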

[3] = system: 5-hydroxytryptamine receptor 2C (pig); experiment: NVS_GPCR_p5HT2C: NovaScreen (NVS) G Protein-Coupled Receptor Assay for pig Serotonin, 5-Hydroxytryptamine Receptor 2C (5HT2C) (AID 2283288)
Protocol: NVS_GPCR_p5HT2C is a biochemical, single-readout assay that uses extracted gene-proteins from Pig choroid plexus membranes in a tissue-based cell-free assay. Measurements were taken 1 hour after chemical dosing in a 48-well plate.NVS_GPCR_p5HT2C is one of one assay component(s) measured or calculated from the NVS_GPCR_p5HT2C assay. It is designed to make measurements of radioligand binding, a form of binding reporter, as detected with scintillation counting signals by Filter-based radiodetection technology.Data from the assay component NVS_GPCR_p5HT2C was analyzed into 1 assay endpoint. This assay endpoint, NVS_GPCR_p5HT2C, was analyzed in the positive analysis fitting direction relative to DMSO as the negative control and baseline of activity. Using a type of binding reporter, loss-of-signal activity can be used to understand changes in the binding as they relate to the gene HTR2C. Furthermore, this assay endpoint can be referred to as a primary readout, because the performed assay has only produced 1 assay endpoint. To generalize the intended target to other relatable targets, this assay endpoint is annotated to the gpcr intended target family, where the subfamily is rhodopsin-like receptor.
Binding assays used specific radioligands (tritiated, iodinated) with non-radioactive competitive displacement ligands in agonist or antagonist protocols (as indicated) and various reference compounds and inhibitors to titrate specific binding to receptors and transporters. Most enzyme assays (CYPs, kinases, phosphatases, proteases, HDACs) used recombinant protein and specific substrates (fluorescence mostly, some colorimetric and radioactive) and inhibitors, followed by a biochemical separation of substrate and product. All assays for the biochemical HTS were initially run in duplicate at a single concentration (10 uM for CYP450 assays and 25 uM for all others). […] Each assay was run with positive and negative controls, and concurrent controls on every plate. The follow-up (secondary) screen tested active chemical-pairs in concentration series, as well as a few additional assays not tested in the primary screen, some selected negative inactives, and several cases re-run in the concentration series for confirmatory purposes.

[4] = target: human Vasopressin 1A Receptor (V1A), AVPR1A (gene 552) (UniProt P37288); experiment: NVS_GPCR_hV1A: NovaScreen (NVS) G Protein-Coupled Receptor Assay for human Vasopressin 1A Receptor (V1A) (AID 2283284)
Method in brief: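 Cell-free radioligand displacement on human platelet preparations, 1.5 h incubation, filter-based scintillation counting. Chemicals first tested in duplicate at 25 uM; actives then run in concentration-response up to 50 uM, loss of signal fitted against DMSO.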

[5] = target: rat Serotonin, 5-Hydroxytryptamine Receptor 1 (5HT1), Non-Selective Binding, Htr1a (gene 24473) (UniProt P19327); experiment: NVS_GPCR_r5HT1_NonSelective: NovaScreen (NVS) G Protein-Coupled Receptor Assay for rat Serotonin, 5-Hydroxytryptamine Receptor 1 (5HT1), Non-Selective Binding (AID 2283286)
Method in brief: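 Rat cortical membranes, radioligand displacement, 1 h incubation, read by filter scintillation. Primary screen in duplicate at 25 uM. Hits (e.g. ≥30% inhibition) went to concentration-response up to 50 uM, fitted as loss of binding versus DMSO.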

[6] = target: guinea pig Serotonin, 5-Hydroxytryptamine Receptor 4 (5HT4), HTR4 (gene 100135548) (UniProt O70528); experiment: NVS_GPCR_g5HT4: NovaScreen (NVS) G Protein-Coupled Receptor Assay for guinea pig Serotonin, 5-Hydroxytryptamine Receptor 4 (5HT4) (AID 2283294)
Method in brief: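 Guinea pig striatal membranes; radioligand competitive displacement, filtration and scintillation counting after 1 h. Primary screen in duplicate at 25 uM; actives then tested in concentration series; loss of binding signal fitted relative to DMSO.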

[7] = target: mouse Cholecystokinin, CCK1 Receptor (CCKA), Cckar (gene 12425) (UniProt O08786); experiment: NVS_GPCR_mCCKAPeripheral: NovaScreen (NVS) G Protein-Coupled Receptor Assay for mouse Cholecystokinin, CCK1 Receptor (CCKA) (AID 2283285)
Method in brief: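 Radioligand competitive displacement on mouse pancreatic membranes, 2 h incubation; filter-based scintillation counting, loss of signal versus DMSO. Single-concentration screen at 25 uM in duplicate, actives retested in concentration-response up to 50 uM.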

[8] = target: mouse Cholecystokinin, CCK2 Receptor (CCKB), Cckbr (gene 12426) (UniProt P56481); experiment: NVS_GPCR_mCKKBCentral: NovaScreen (NVS) G Protein-Coupled Receptor Assay for mouse Cholecystokinin, CCK2 Receptor (CCKB) (AID 2283293)
Method in brief: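 Radioligand displacement binding on mouse forebrain membranes, 2 h exposure, filter-based scintillation counting. Primary screen in duplicate at 25 uM; actives (e.g. ≥30% inhibition) retested in concentration-response up to 50 uM; loss of binding signal relative to DMSO.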

[9] = system: rabbit Platelet Activating Factor Receptor (PAF), gene 100354046; experiment: NVS_GPCR_rabPAF: NovaScreen (NVS) G Protein-Coupled Receptor Assay for rabbit Platelet Activating Factor Receptor (PAF) (AID 2283287)
Method in brief: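 Rabbit platelet membrane preparation; radioligand displacement read by filter-based scintillation counting 1 h after dosing, loss of signal versus DMSO. Primary screen in duplicate at 25 uM, actives followed up in concentration series.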

[10] = target: rat Adrenergic, Alpha 1, Non-selective Receptor (Adra1), Adra1a (gene 29412) (UniProt P43140); experiment: NVS_GPCR_rAdra1_NonSelective: NovaScreen (NVS) G Protein-Coupled Receptor Assay for rat Adrenergic, Alpha 1, Non-selective Receptor (Adra1) (AID 2283289)
Method in brief: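 Rat forebrain membranes; radioligand displacement read by filter-based scintillation counting 1 h after dosing. Primary screen in duplicate at 25 uM; hits (e.g. ≥30% inhibition) rerun as concentration–response to 50 uM max. Fitted versus DMSO.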

guinea pig Serotonin, 5-Hydroxytryptamine Receptor 4 (5HT4), HTR4 (gene 100135548), sequence (O70528 whole entry, looked up): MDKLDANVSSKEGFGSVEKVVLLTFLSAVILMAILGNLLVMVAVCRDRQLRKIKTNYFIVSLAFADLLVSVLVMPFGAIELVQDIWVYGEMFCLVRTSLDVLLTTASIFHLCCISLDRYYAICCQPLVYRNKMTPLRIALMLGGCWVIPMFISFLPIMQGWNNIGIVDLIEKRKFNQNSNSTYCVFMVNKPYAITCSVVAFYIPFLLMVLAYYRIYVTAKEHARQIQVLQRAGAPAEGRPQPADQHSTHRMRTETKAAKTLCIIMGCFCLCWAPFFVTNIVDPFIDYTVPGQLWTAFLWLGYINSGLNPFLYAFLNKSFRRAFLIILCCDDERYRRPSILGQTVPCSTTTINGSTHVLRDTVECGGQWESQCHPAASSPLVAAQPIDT
human Opioid Receptor Mu (Opiate Mu), OPRM1 (gene 4988), sequence (P35372 whole entry, looked up): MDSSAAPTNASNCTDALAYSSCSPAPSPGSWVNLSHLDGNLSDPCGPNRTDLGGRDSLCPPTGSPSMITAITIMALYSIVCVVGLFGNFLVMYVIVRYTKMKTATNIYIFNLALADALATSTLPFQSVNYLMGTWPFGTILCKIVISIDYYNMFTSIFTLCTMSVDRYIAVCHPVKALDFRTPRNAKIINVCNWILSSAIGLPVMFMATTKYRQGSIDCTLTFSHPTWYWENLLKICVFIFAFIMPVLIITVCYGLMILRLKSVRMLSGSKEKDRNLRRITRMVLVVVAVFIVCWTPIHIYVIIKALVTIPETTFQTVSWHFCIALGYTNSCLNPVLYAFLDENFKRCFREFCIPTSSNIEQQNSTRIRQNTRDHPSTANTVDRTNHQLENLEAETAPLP
rat Serotonin, 5-Hydroxytryptamine Receptor 1 (5HT1), Non-Selective Binding, Htr1a (gene 24473), sequence (P19327 whole entry, looked up): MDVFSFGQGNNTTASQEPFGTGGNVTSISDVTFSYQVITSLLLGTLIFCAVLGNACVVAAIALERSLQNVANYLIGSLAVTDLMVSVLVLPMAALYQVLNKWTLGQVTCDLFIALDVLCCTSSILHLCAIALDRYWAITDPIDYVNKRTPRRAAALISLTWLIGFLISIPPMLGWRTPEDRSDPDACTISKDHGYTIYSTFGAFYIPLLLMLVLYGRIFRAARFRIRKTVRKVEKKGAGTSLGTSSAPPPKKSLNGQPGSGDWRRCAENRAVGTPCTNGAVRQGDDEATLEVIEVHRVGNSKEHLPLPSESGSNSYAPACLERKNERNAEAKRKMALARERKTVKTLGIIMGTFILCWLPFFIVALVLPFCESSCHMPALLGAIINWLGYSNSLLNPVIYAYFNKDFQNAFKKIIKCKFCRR
human Vasopressin 1A Receptor (V1A), AVPR1A (gene 552), sequence (P37288 whole entry, looked up): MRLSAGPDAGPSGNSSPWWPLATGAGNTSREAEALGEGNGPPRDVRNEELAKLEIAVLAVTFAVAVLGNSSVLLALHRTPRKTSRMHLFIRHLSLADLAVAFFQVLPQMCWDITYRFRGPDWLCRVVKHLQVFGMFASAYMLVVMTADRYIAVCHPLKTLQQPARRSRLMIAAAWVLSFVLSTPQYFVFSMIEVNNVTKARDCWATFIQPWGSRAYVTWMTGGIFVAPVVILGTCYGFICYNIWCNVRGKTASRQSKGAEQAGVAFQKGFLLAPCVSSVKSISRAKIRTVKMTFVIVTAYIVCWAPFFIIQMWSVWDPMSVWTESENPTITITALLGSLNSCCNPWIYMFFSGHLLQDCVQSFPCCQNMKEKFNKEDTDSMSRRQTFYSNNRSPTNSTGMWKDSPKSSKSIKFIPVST
human Orphanin, Opioid Related Nociceptin Receptor 1 (ORL1), OPRL1 (gene 4987), sequence (P41146 whole entry, looked up): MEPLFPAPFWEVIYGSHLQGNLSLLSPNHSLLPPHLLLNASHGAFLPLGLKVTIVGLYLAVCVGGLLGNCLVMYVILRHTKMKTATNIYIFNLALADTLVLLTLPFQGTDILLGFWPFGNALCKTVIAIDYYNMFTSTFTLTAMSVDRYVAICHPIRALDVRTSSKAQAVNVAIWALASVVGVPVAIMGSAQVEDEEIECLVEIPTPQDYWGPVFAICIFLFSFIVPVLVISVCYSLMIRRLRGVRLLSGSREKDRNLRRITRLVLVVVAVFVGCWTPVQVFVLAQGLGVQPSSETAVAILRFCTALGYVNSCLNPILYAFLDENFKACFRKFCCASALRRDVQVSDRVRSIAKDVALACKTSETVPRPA
mouse Cholecystokinin, CCK1 Receptor (CCKA), Cckar (gene 12425), sequence (O08786 whole entry, looked up): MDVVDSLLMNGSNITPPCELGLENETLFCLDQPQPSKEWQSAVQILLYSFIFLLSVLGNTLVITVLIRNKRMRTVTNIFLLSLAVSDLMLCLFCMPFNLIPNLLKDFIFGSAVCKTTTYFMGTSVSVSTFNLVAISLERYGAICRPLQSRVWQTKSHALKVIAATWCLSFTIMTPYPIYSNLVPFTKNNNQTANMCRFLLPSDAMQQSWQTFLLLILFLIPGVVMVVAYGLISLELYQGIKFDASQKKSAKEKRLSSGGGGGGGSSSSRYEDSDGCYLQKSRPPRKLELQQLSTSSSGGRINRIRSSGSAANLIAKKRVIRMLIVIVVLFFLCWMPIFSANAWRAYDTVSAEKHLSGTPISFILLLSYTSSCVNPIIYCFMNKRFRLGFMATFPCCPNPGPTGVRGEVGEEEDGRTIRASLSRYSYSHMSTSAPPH
rat Adrenergic, Alpha 1, Non-selective Receptor (Adra1), Adra1a (gene 29412), sequence (P43140 whole entry, looked up): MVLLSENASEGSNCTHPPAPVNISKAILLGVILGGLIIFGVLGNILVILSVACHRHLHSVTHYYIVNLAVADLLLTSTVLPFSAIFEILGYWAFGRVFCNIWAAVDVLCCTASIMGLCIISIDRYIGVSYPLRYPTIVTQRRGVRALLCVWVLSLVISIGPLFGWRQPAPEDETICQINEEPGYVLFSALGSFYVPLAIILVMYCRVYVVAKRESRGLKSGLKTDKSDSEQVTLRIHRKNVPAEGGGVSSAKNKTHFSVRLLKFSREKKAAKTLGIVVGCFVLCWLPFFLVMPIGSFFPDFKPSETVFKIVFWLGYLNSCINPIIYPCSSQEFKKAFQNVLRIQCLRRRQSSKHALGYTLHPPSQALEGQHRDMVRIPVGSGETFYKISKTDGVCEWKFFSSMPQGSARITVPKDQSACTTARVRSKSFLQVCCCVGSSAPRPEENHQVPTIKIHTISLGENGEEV
mouse Cholecystokinin, CCK2 Receptor (CCKB), Cckbr (gene 12426), sequence (P56481 whole entry, looked up): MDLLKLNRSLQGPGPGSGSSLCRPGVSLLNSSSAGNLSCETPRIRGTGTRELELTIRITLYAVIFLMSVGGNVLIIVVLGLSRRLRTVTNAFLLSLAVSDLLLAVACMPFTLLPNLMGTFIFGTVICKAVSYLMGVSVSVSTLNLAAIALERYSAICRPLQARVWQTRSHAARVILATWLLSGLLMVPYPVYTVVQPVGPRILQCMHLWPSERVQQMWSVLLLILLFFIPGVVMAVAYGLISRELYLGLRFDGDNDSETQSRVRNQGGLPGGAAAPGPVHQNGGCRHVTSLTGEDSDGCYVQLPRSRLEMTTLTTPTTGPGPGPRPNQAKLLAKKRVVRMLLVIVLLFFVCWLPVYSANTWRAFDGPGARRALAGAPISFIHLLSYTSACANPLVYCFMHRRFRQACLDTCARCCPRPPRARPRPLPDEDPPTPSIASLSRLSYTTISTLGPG

C=CC(=C)CC/C=C(\C)CCC=C(C)C
outcome [1]: inactive

NC(=NCCCCCCN=C(N)/N=C(\N)Nc1ccc(Cl)cc1)/N=C(\N)Nc1ccc(Cl)cc1
AC50 [2]: 4.71 µM (active)
AC50 [1]: 3.32 µM (active) and 3.04 µM (active)

CCC(C)c1ccccc1O (stereo not given)
AC50 [3]: 11.5 µM (active)

CC(C)(C)c1ccc(O)c(O)c1
AC50 [1]: 17.4 µM (active)

CS(=O)(=O)c1ccc([C@@H](CC2CCCC2)C(=O)Nc2cnccn2)cc1Cl
outcome [4]: inactive

CCCCCCCCCCCCCCCCCC[N+](C)(C)Cc1ccccc1
AC50 [1]: 2.17 µM (active)

CN(C)c1ccc(C(=C2C=CC(=[N+](C)C)C=C2)c2ccccc2)cc1
AC50 [1]: 6.79 µM (active) and 6.47 µM (active)

CCCCC(CC)C(=O)O (stereo not given)
outcome [4]: inactive

CCCCCCCCCCCCOS(=O)(=O)O
outcome [3]: inactive
AC50 [1]: 25 µM (active)

CN(C)CCOC(c1ccccc1)c1ccccc1
AC50 [5]: 6.56 µM (active)
outcome [1]: inactive
outcome [6]: inactive

O=C(CCCN1CCC(O)(c2ccc(Cl)cc2)CC1)c1ccc(F)cc1
AC50 [7]: 37.3 µM (active)
outcome [5]: inactive
AC50 [6]: 1.75 µM (active)

N=C(N)c1ccc(OCCCCCOc2ccc(C(=N)N)cc2)cc1
AC50 [2]: 27.8 µM (active)
AC50 [5]: 3.44 µM (active)
AC50 [3]: 10.2 µM (active)
AC50 [6]: 2.4 µM (active)

CN(Cc1cnc2nc(N)nc(N)c2n1)c1ccc(C(=O)N[C@@H](CCC(=O)O)C(=O)O)cc1
outcome [3]: inactive
outcome [1]: inactive
outcome [8]: inactive

CCCCc1oc2ccccc2c1C(=O)c1cc(I)c(OCCN(CC)CC)c(I)c1
outcome [4]: inactive
AC50 [7]: 21.6 µM (active)
AC50 [9]: 22.5 µM (active)
AC50 [10]: 24.5 µM (active)
AC50 [6]: 15.7 µM (active)

O=C1OC2(c3ccccc31)c1cc(I)c(O)c(I)c1Oc1c2cc(I)c(O)c1I
AC50 [1]: 0.0269 µM (active)

Source: PubChem BioAssay (EPA / NIEHS)
